The campaign covered roughly 340,000 compounds. About 3,300 (0.97%) were called active. Another 9% or so got no clear call; they are omitted. The call rests on the fitted dose curve; in most records, active means well fitted inhibition curve with a large enough effect; inconclusive means small, poorly fitted or top-dose-only effect, or effect the other way; inactive means flat fitted curve, though single readings scatter. The list shows a part of the results.
Experiment: qHTS Assay for Modulators of miRNAs and/or Inhibitors of miR-21; further: nearly all actives have a fitted effect of over 55% in size
Conditions: HeLa miR-21-FLuc reporter, luciferase luminescence, 48 h; actives lower the signal
Outline: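 Luminescence from a firefly luciferase reporter carrying a miR-21 binding site downstream, stably expressed under a CMV promoter in HeLa cells that make miR-21 endogenously, reports miRNA modulation after 48 h compound exposure up to approximately 40uM final.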
Potency means the concentration at half of the fitted maximal effect.

Potency, active:
CCOC(=O)c1cc(-c2ccccc2)sc1N 18.5 µM, CN(C)CCNC(=O)c1cc2sc3ccccc3c2s1 16.5 µM, CCOC(=O)Cc1ccc2sc(-c3ccccc3)nc2c1 1.17 µM, Clc1cccc(OCc2nnc(-c3ccccc3Br)o2)c1 16.5 µM, C/C(=N\Nc1nc(-c2ccccc2)cs1)c1cccs1 8.26 µM, Cc1ccc(-c2nnc(SCc3ccccc3)o2)cc1 2.93 µM, C=CCn1c(NCc2ccc3c(c2)OCO3)nc2ccccc21 9.27 µM, Cc1ccnc(SCC(=O)N2CCc3ccccc32)n1 7.36 µM, COc1ccc(Cl)c2c1[nH]c1nc(SCc3ccccn3)nnc12 1.65 µM, C/C(=N\O)c1sc(-c2ccccc2)nc1C 1.85 µM, CC(=O)N1CCC(=NNC(=O)c2cccs2)CC1 3.69 µM, CCCCSc1nc2ccccc2[nH]1 13.1 µM, Cc1cccc(-n2ncc3c(N4CCC5(CC4)OCCO5)ncnc32)c1 1.85 µM, COc1ccc(C(=O)N[C@H](C(=O)Nc2nc3c(s2)CCCC3)C(C)C)cc1 2.93 µM, O=C(Nc1cc2c(cc1Cl)OCCCO2)c1ccc(F)cc1 3.69 µM, CC(C)(C)Nc1nc(-c2ccc3c(c2)CCN3C(=O)C2CC2)cs1 1.47 µM, C/C(=N\O)c1ccc(N2C(=O)C3CC=C(Cl)CC3C2=O)cc1 (centres undefined) 3.29 µM, N/C(=N\NC(=O)Nc1ccccc1)c1ccccn1 2.61 µM, Cc1cc(N2CCOCC2)n2ncc(-c3ccc(Cl)cc3)c2n1 0.414 µM, O=C(NC1CCCCC1)c1cc(-c2ccc(O)cc2)on1 2.93 µM, CC(=O)c1ccc(Oc2ncnc3c2oc2ccccc23)cc1 0.927 µM, COc1ccc(C2CC(=O)N(C)c3ccccc3S2)cc1OC (centres undefined) 18.5 µM, COc1ccccc1-c1cc(C(=O)N2CCCC2)no1 1.85 µM, O=C(O)c1ccc(N/N=C/c2ccnc3ccccc23)cc1 3.69 µM, CCc1ccc(CNc2ccc3c(c2)ncn3C(C)(C)C)cc1 5.85 µM, Cc1ccc(C(=O)CCC2CCCCC2=O)cc1 (centres undefined) 14.7 µM, COc1ccc2c(c1)CC/C(=C\c1ccc(C)o1)C2=O 2.93 µM, O=c1[nH]n(CC2COC3(CCCCC3)O2)c(=O)c2ccccc12 (centres undefined) 16.5 µM, Fc1ccc(/C=C/c2nnc(-c3cccs3)o2)cc1 2.07 µM, Cc1cc(Cl)c2oc(C(=O)N(C)C3CCOC3)c(C)c2c1 (centres undefined) 14.7 µM, Cc1ccc(NC(=O)C2Cc3ccccc3O/C2=N\O)cc1C (centres undefined) 14.7 µM, COc1ccc(OCCn2c(=O)sc3ccccc32)cc1 14.7 µM, CCOc1ccc(-c2cc(NC(=O)Nc3ccccc3Cl)c(C(=O)OC)s2)cc1 5.85 µM, O=C(Nc1ccccc1F)N1CCc2ccccc2C1 4.65 µM, O=C(OCc1ccccc1)N1CCc2ccccc21 1.17 µM, C/C(=N\Nc1ccc(Cl)c(C(=O)O)c1)c1ccc[nH]1 14.7 µM, Nc1c(C(=O)c2cccs2)sc2nsc(SCCN3CCCCC3)c12 4.14 µM, O=C(Cc1ccccc1[N+](=O)[O-])NCc1ccc2c(c1)OCO2 10.4 µM, Cc1ccc(/C=C(\C#N)C(=O)Nc2cccc(Cl)c2)o1 1.47 µM, O=C(O)c1ccc(-c2nnc(-c3ccccc3)o2)cc1 0.329 µM, N#Cc1ccccc1NC(=O)c1ccc2c(Cl)c3c(nc2c1)CCCC3 2.93 µM, COc1ccc(/C(C)=N/NC(=O)c2ccccc2N)cc1 18.5 µM, C#Cc1cccc(NC(=O)c2ccc(Cl)cc2Cl)c1 1.17 µM, O=C(COc1ccc2ccccc2c1Br)NC(=S)Nc1cccc(CO)c1 20.7 µM, Cc1ccc(/C=N/Nc2ncc(Cl)cc2Cl)s1 3.69 µM, CC(C)c1ccc(/C=C/C(=O)N2CCOCC2)cc1 2.93 µM, Fc1ccccc1Nc1nc2ccccc2n2nnnc12 16.5 µM, COc1ccc(-c2cc3nc(C)cc(C)n3n2)cc1 3.29 µM, Fc1ccccc1-n1ncc2c1ncn1nc(-c3ccccc3Cl)nc21 0.736 µM, O=C(COc1ccccc1F)N/N=C1\CCCc2ccccc21 3.29 µM, COc1ccc(-n2cc(CN(C)CCO)c(-c3cccc(F)c3)n2)cc1 0.414 µM, COc1cccc(C(=O)Nc2cc3c(cc2Cl)OCCCO3)c1 0.826 µM, O=C(O)c1cc(N/N=C/c2cccc3ccccc23)ccc1Cl 3.29 µM, O=C(Nc1ccc(N2CCOCC2)c(Cl)c1)C1CCCCC1 16.5 µM, COc1cc(Cl)cc(/C=C/c2ccc3ccccc3n2)c1OC(C)=O 0.414 µM, Cc1ccc(COc2ccc3c(c2)OCO3)cc1 3.69 µM, CN1CCc2c(sc3c2C(=O)NC(c2ccc(OC(=O)c4ccccc4)cc2)N3)C1 (centres undefined) 9.27 µM, CC(=O)Nc1cc(C(=O)OCC(=O)c2ccc(C)cc2)ccc1C 10.4 µM, CCCNC(=O)c1cc(-c2ccc(OC)cc2)on1 0.927 µM, c1cn2c(Nc3ccc4c(c3)OCCO4)c(-c3ccc(N4CCOCC4)cc3)nc2cn1 6.56 µM, Cc1cc(Cl)c2oc(C(=O)N(C)Cc3ccon3)c(C)c2c1 4.65 µM, O=C(Nc1ccn(Cc2ccccc2)n1)c1n[nH]c([N+](=O)[O-])c1Cl 2.07 µM, O=C(N=C1c2ccccc2CN1c1cccc(Cl)c1)c1cccnc1 4.65 µM, Cc1ccc(N/C=C/C(=O)c2ccc(C)cc2)cc1 2.33 µM, COc1ccccc1NC(=O)c1ccc2c(c1)OCO2 3.29 µM, Nc1ccc(C(=O)OCc2nc3ccccc3s2)cc1 16.5 µM, O=[N+]([O-])c1ccccc1CSc1nc2ccccc2o1 14.7 µM, C/C(=N/NC(=O)c1cccs1)c1ccc(N2CCOCC2)cc1 11.7 µM, COc1ccc(C(=O)N=c2sc3c(C)ccc(OC)c3n2C)cc1 0.185 µM, COc1ccc(OCC(=O)N/N=C(\C)c2cc3ccccc3o2)cc1 18.5 µM, O/N=C/c1ccc(OCc2ccccc2)c(Cl)c1 2.07 µM, COc1ccc(C(=O)Cc2ccc(F)cc2)c(OC)c1 13.1 µM, COc1ccc(NC(=O)C2C3CC/C=C\CCC32)cc1 (centres undefined) 6.56 µM, O=C(CC1CCCCC1)Nc1nc2ccccc2s1 1.85 µM, COc1ccccc1-c1cc(C(=O)N2CCOCC2)no1 2.93 µM, Cc1c(C(=O)N(CCO)Cc2ccccc2)oc2c(F)cccc12 13.1 µM, Cc1ccc(-c2cc3nc(C)cc(C)n3n2)cc1 3.69 µM, CC(=O)c1cccc(OCc2cc(C(=O)N3C[C@H]4CC[C@H]3C4)no2)c1 5.21 µM, CCCCC12CN3CCN(CC(C3)/C1=N\NC(=O)c1ccccc1N)C2 9.27 µM, CCCc1ccc(-c2cc(NC(=O)CSc3n[nH]c(N)n3)n(-c3ccccc3)n2)cc1 18.5 µM, COc1cc(Cl)ccc1OCc1cc(C(=O)N2C[C@H]3CC[C@H]2C3)no1 5.21 µM, Cc1ccc(OCC(=O)Nc2ccccc2[N+](=O)[O-])c(Br)c1 1.31 µM, CNc1oc(/C=C/c2cccc(OC)c2)nc1C#N 2.93 µM, N/C(=N\OC(=O)COc1ccc(Cl)cc1Cl)c1ccncc1 0.585 µM, Cc1ccc2cc(CCNC(=O)c3ccco3)c(=O)[nH]c2c1C 0.826 µM, Cc1cccc(NC(=O)CCCc2ccccc2)c1 7.36 µM, COc1ccccc1NC(=O)c1ccc2[nH]c(C)c(C)c2c1 5.21 µM, Cc1ccc(-c2cc(C(=O)Nc3cccnc3)[nH]n2)c(O)c1C 2.93 µM, COc1ccc(-c2c(C)nc3c(-c4ccccn4)cnn3c2N)cc1 0.261 µM, COc1ccc2oc(-c3ccc(C)c(NC(=O)c4ccc5c(c4)OCCO5)c3)nc2c1 8.26 µM, S=C1c2ccccc2CN1c1ccccc1 9.27 µM, CCc1ccc2oc(-c3cc(N=Cc4cccc(OC)c4O)ccc3O)nc2c1 0.656 µM, CCC(=O)Nc1ccc2nc(C3CC3)n(Cc3ccc(C(C)(C)C)cc3)c(=O)c2c1 0.185 µM, CC(=O)Nc1cccc(C(=O)N/N=C/c2ccccc2F)c1 2.07 µM, O=C1OC(c2ccccc2)=N/C1=C\N1CCCCC1 8.26 µM, COC(=O)c1ccc(COc2ccccc2/C=C(\C#N)C(=O)Nc2ccc(C)cc2)cc1 7.36 µM, CCCOc1ccccc1/C=C(\C#N)C(=O)Nc1cccnc1 8.26 µM, Cc1cc(/C=C(\C#N)C(=O)Nc2ccccc2)c(C)n1-c1cccnc1 1.65 µM, COc1ccc(N=Nc2c(C)[nH][nH]c2=O)cc1 10.4 µM, COc1ccc(N=Nc2c(C)n[nH]c2C)cc1 10.4 µM, CCOC(=O)c1ccc2[nH]c3c(c2c1)CCCC3NC=O (centres undefined) 16.5 µM, O=C(Cc1ccccc1F)Nc1ccc2c(c1)CCC2 3.29 µM, O=C(Cc1ccccc1F)Nc1ccc(SC(F)F)cc1 2.07 µM, O=C(Cc1ccc2c(c1)CCCC2)Nc1ccc2ccccc2c1 13.1 µM

Source: PubChem BioAssay AID2289 (National Center for Advancing Translational Sciences (NCATS), 2010)
